# From PubChem BioAssay (NCI)
# This is part of a sample that, as a whole, favours compounds with a hit. Of some 83,000 tested, about 20% had one in any assay.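 Percent growth is the endpoint: 0 to 100 indicates growth inhibition (40 means 60% inhibition), 0 means no net growth, and negative values indicate cell death.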 A number with no mark means an inactive call. Calls of active or inactive are those of the source. The calls were made as follows: active = growth percent below 10; inactive = the rest.
# Tested on: 786-0 renal
# Assay: NCI-60 one-dose screen, 48 h (100 = growth as untreated, 0 = no growth, -100 = all killed)
# Details: 10 µM unless noted
row,SMILES,growth
1,O=C(Nc1ccc(Cl)cc1)C1=NCCCCN1,99.9%
2,Fc1ccc(/C=C/c2cc(/C=C/c3ccc(F)cc3)n(-c3cc(F)cc(F)c3)n2)cc1,77.4%
3,Nc1n[nH]c2cccc(C#Cc3cccc(C(=O)Nc4ccc(Cl)c(C(F)(F)F)c4)c3)c12,76.6%
4,CC/C(=C(/c1ccc(Cl)cc1)c1ccc(OCCN2CCCCCC2)cc1)c1ccccc1,85.2%
5,COC(CCP(=O)(c1ccccc1)c1ccccc1)(C(=O)c1ccccc1)c1ccccc1 (centres undefined),89.4%
6,CC(=O)CC(=O)c1ccccc1.[Cu+2],107%
7,CN1CCN(Cc2ccc(NC(=O)c3cncc(C#Cc4cnc(N)c5ccc(C#N)cc45)c3)cc2C(F)(F)F)CC1,-71.8% (active)
8,CNC(=O)c1cc(Oc2ccc3nc(NC(=O)NC(C)C)sc3c2)ccn1,80.3%
9,N/C(=N\c1nc2ccccc2s1)NC(=O)Nc1ccccc1,52.3%
10,CCOC(=O)/C(=C\c1ccccc1Cl)P(=O)(OCC)OCC,75.8%
11,O=C(/C=C/c1ccc(Cl)cc1)c1ccc(-n2cc(CN3CCN(c4cc5c(cc4F)c(=O)c(C(=O)O)cn5C4CC4)CC3)nn2)cc1,78.1%
12,COc1cc2cc(Oc3ccc(NC(=O)Nc4ccc(Cl)c(Cl)c4)cc3)c(C)nc2cc1OCCN1CCCCC1,-70% (active)
13,CCN(CC)CCN1C(=O)c2c(c(C)c3c(oc4cc(OC)ccc43)c2C)C1=O,-74% (active)
14,Cn1ncc(CC(=O)O)c1-n1nnc2cc(Cl)ccc2c1=O,96.6%
15,COc1ccc(CNc2ccc3nc(CCC4CCCCC4)[nH]c3c2)cc1,62.7%
16,CC(C)(C)[C@H](OCc1cn([C@H]2C[C@@H](O)[C@@H](CO)O2)c(=O)[nH]c1=O)c1ccc(C#Cc2ccccc2)cc1[N+](=O)[O-],27.8%
17,N#C/C(=C\c1cccc2cnccc12)N1N=NC2C=CC=CC21 (centres undefined),53.1%
18,Cc1c2cnccc2c(C)c2c1c1cc(C(=O)O)ccc1n2C,22.3%
19,COCCn1cc(-c2nc(-c3cc4cccnc4n3C)cs2)c2cc(OC)ccc21,66.8%
20,Cc1ccc(S(=O)(=O)N(CCC(=O)O)c2ccccc2)cc1,94.3%

row,SMILES,growth
1,C=CN(C(=O)N1CCN(c2cc3c(cc2F)c(=O)c(C(=O)O)cn3C2CC2)CC1)c1nc(-c2ccc(C)cc2)cs1,22.8%
2,CCOC(=O)/C(=C/c1ccc([N+](=O)[O-])cc1)C(=O)c1ccccc1,17.2%
3,CC(C)C(=O)Nc1ncc(C(=O)NCCN(Cc2ccccc2)C(=O)c2ccc(S(=O)(=O)Nc3ccccc3)cc2)s1,96.6%
4,OC1CSSC1Cn1cnc2c(Nc3ccc(F)c(Cl)c3)ncnc21 (centres undefined),108%
5,CCCCCCCCNc1ncnc2c1ncn2Cc1nnc2c3ccccc3c(Cl)nn12,47.7%
6,CN1C(=O)N(C)C2C1NN=c1s/c(=C\c3ccc(F)cc3)c(=O)n12 (centres undefined),40.7%
7,COC(=O)c1cc(-c2cc(OC)c(OC)c(OC)c2)[nH]c1N/N=C/c1c(Cl)cccc1Cl,-44.4% (active)
8,COc1ccc(Nc2nc(Nc3cc(C)[nH]n3)c3cc(OC)c(OC)cc3n2)cc1,-83.3% [20 µM] (active)
9,CCN1C(=O)N(CC)C2C1NN=c1s/c(=C\c3ccc(F)cc3)c(=O)n12 (centres undefined),35%
10,CC(C)c1nc(N(C)S(C)(=O)=O)nc(-c2ccc(F)cc2)c1/C=C/C(=O)C[C@@H](O)CC(=O)O,106%
11,C=C(C)[C@@H]1CC[C@]2(COCCCNCCCN)CC[C@]3(C)[C@H](CC[C@@H]4[C@@]5(C)CC[C@H](OCCCN)C(C)(C)[C@@H]5CC[C@]43C)[C@@H]12,-83.6% (active)
12,C=C(C)[C@@H]1CC[C@]2(COC(=O)c3cccnc3)CC[C@]3(C)[C@H](CC[C@@H]4[C@@]5(C)CCCN(C(=O)c6cccnc6)C(C)(C)[C@@H]5CC[C@]43C)[C@@H]12,45.1%
13,COc1cccc(C2C(C#N)=C(N)Oc3c2ccc2ccccc32)c1 (centres undefined),20.6%
14,C#Cc1cccc(Nc2ncnc3ccc(-c4cnc(Cl)c(NS(C)(=O)=O)c4)cc23)c1,-14.6% (active)
15,CCN1C(=O)N(CC)C2C1NN=c1s/c(=C3\C(=O)N(C)c4ccccc43)c(=O)n12 (centres undefined),36.9%
16,O=C(Nc1ncc(Cc2ccccc2)s1)c1ccc2c(c1)OCCO2,33.1%
17,COc1cc(/C=C/c2cc(/C=C/c3ccc(O)c(OC)c3)n(C(=O)Nc3ccc(C)cc3C)n2)ccc1O,-59.1% (active)
18,CC(C)(C)CC(C)(C)Nc1c(-c2c(O)c3ccccc3oc2=O)nc2sccn12,109%
19,COc1ccc(Cn2cc3c(c2)-c2oncc2CC3)cc1,72.5%
